Measured values taken from PubChem BioAssay (Tox21).
Results filed as inconclusive are left out. Calls of active or inactive are those of the source. Unless noted, calls come from the whole dose curve; as a rule, active = well fitted curve in the direction sought with a large enough effect in the repeat runs; inconclusive = weak or mixed curves; inactive = no such curve, though single readings can be large; an effect the other way counts as inactive or inconclusive.

What was measured:
[1] = qHTS assay to identify small molecule antagonists of the glucocorticoid receptor (GR) signaling pathway - cell viability counter screen (AID 720693); note: nearly all actives have a fitted effect of over 55% in size; note: potency is the fitted concentration of half-maximal effect
[2] = qHTS assay for identifying genotoxic compounds that show differential cytotoxicity against isogenic chicken DT40 cell lines with known DNA damage response pathways - wild type cell line (AID 743012); note: nearly all actives have a fitted effect of over 60% in size; note: potency is the fitted concentration of half-maximal effect
How it was run: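 Endpoint: CellTiter-Glo luminescence, 30 min RT. Cells: wild type DT40, 300/well. Exposure: compounds in DMSO, 40 h, 37 C/5% CO2, after ~0.5 h pre-incubation.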

[3] = qHTS assay for identifying genotoxic compounds that show differential cytotoxicity against isogenic chicken DT40 cell lines with known DNA damage response pathways - Rad54/Ku70 mutant cell line (AID 743015); note: nearly all actives have a fitted effect of over 60% in size; note: potency is the fitted concentration of half-maximal effect
[4] = qHTS assay to identify small molecule antagonists of the androgen receptor (AR) signaling pathway - cell viability counter screen (AID 743033; note: nearly all actives have a fitted effect of over 45% in size)
[5] = qHTS assay to identify small molecule antagonists of the androgen receptor (AR) signaling pathway using the MDA cell line - cell viability counter screen (AID 743041; note: nearly all actives have a fitted effect of over 45% in size)
How it was run: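 Compound exposure lasted 16 h at 37C in MDA-kb2 AR-luc cells stimulated with R1881. Protease-based CellTiter-Fluor reagent was applied for the final 30 min and fluorescence measured.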

[6] = qHTS assay to identify small molecule antagonists of the thyroid receptor (TR) signaling pathway - cell viability counter screen (AID 743064); note: nearly all actives have a fitted effect of over 50% in size
How it was run: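 GH3.TRE-Luc cells, 4 h pre-plating; cpd + T3 1 nM final; 37 °C 23.5 h; CellTiter-Fluor 30 min; fluorescence read.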

[7] = system: thyroid hormone receptor (rat, GH3 cells); test: qHTS assay to identify small molecule agonists of the thyroid receptor (TR) signaling pathway (AID 743066; calls by dose curve)
[8] = biological target: Estrogen receptor (Homo sapiens) (UniProt P03372); test: qHTS assay to identify small molecule antagonists of the estrogen receptor alpha (ER-alpha) signaling pathway (AID 743069; active = well fitted curve in the direction sought with a large enough effect in the signal ratio in the repeat runs, not every such curve was filed as active; the % refers to the signal ratio)
How it was run: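 In this cell-based reporter format, GripTite HEK293 cells harbouring ER-alpha-UAS-bla were grown overnight with 2% charcoal-stripped FBS, dosed with DMSO-dissolved compounds, then challenged with 17beta-estradiol. After 18 hr at 37C, beta-lactamase activity was detected by FRET fluorescence.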

[9] = qHTS assay to identify small molecule antagonists of the estrogen receptor alpha (ER-alpha) signaling pathway - cell viability counter screen (AID 743074; calls by dose curve; note: nearly all actives have a fitted effect of over 45% in size; note: potency is the fitted concentration of half-maximal effect)
[10] = biological target: Estrogen receptor (Homo sapiens) (UniProt P03372); test: qHTS assay to identify small molecule agonists of the estrogen receptor alpha (ER-alpha) signaling pathway (AID 743075; calls by dose curve)
[11] = biological target: Estrogen receptor (Homo sapiens) (UniProt P03372); test: qHTS assay to identify small molecule agonists of the estrogen receptor alpha (ER-alpha) signaling pathway using the BG1 cell line (AID 743079); details: BG1Luc4E2 cells, ERE-luciferase agonist, 22 h; activation: at 70.3 µM (top of the series); note: nearly all actives have a fitted effect of over 20% in size; note: potency is the fitted concentration of half-maximal effect
[12] = biological target: Aromatase (Homo sapiens) (UniProt P11511); test: qHTS assay to identify aromatase inhibitors (AID 743083); note: nearly all actives have a fitted effect of over 55% in size; note: potency is the fitted concentration of half-maximal effect
[13] = qHTS assay to identify small molecule antagonists of the estrogen receptor alpha (ER-alpha) signaling pathway using the BG1 cell line (AID 743080; calls by dose curve;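 note: BG1 cells stimulated with 17beta-estradiol alongside compound; nearly all actives have a fitted effect of over 25% in size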)
How it was run: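 Seeding, 24 h rest, compound transfer from DMSO, 17beta-estradiol addition, 21.5 h incubation, CellTiter-Fluor (30 min, 37 C), then ONE-Glo (30 min, room temperature): this sequence was run on BG1-Luc-4E2 reporter cells.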

[14] = qHTS assay to identify small molecule antagonists of the estrogen receptor alpha (ER-alpha) signaling pathway using the BG1 cell line - cell viability counter screen (AID 743081);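 note: compound given together with 17beta-estradiol as the ER stimulus; nearly all actives have a fitted effect of over 45% in size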
[15] = qHTS assay to identify small molecule antagonists of the thyroid receptor (TR) signaling pathway (AID 743065); note: nearly all actives have a fitted effect of over 55% in size; note: potency is the fitted concentration of half-maximal effect
How it was run: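 GH3.TRE-Luc rat pituitary cells (two TREs driving luciferase) were dosed with compound, then stimulated with 1 nM T3 (final) for 23.5 h at 37 C. ONE-Glo luminescence was the read-out, with CellTiter-Fluor fluorescence as the cytotoxicity counter-screen.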

[16] = biological target: Androgen receptor (Homo sapiens) (UniProt P10275); test: qHTS assay to identify small molecule agonists of the androgen receptor (AR) signaling pathway using the MDA cell line (AID 743040; note: nearly all actives have a fitted effect of over 20% in size; note: potency is the fitted concentration of half-maximal effect)
How it was run: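 Testing was done with the MDA-kb2 AR-luc line, a human breast carcinoma stably transfected with MMTV-luciferase containing AR and GR response elements. Cells were exposed 16 h at 37C before ONE-Glo luminescence detection.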

[17] = biological target: Androgen receptor (Homo sapiens) (UniProt P10275); test: qHTS assay to identify small molecule antagonists of the androgen receptor (AR) signaling pathway using the MDA cell line (AID 743042; note: nearly all actives have a fitted effect of over 55% in size)
How it was run: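 MDA-kb2 breast carcinoma cells carrying MMTV-luciferase (AR/GR responsive) were co-treated with compounds and the agonist R1881 for 16 h at 37C. Inhibition read as ONE-Glo luminescence; CellTiter-Fluor fluorescence measured in parallel for cytotoxicity.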

[18] = biological target: Androgen receptor (Homo sapiens) (UniProt P10275); test: qHTS assay to identify small molecule agonists of the androgen receptor (AR) signaling pathway (AID 743036; active = well fitted activation curve with a large enough effect in the signal ratio in the repeat runs, with a control signal flat, not every such curve was filed as active; the % refers to the signal ratio)
How it was run: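 AR-bla HEK293 cells, 2,000/well; 4 h preincubation 37C/5% CO2; compound (DMSO) 16 h at 37C; LiveBLAzer B/G FRET substrate 2 h RT; fluorescence intensity read-out.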

Measured: Potency

Sequence of Estrogen receptor (Homo sapiens) (P03372 whole entry, looked up): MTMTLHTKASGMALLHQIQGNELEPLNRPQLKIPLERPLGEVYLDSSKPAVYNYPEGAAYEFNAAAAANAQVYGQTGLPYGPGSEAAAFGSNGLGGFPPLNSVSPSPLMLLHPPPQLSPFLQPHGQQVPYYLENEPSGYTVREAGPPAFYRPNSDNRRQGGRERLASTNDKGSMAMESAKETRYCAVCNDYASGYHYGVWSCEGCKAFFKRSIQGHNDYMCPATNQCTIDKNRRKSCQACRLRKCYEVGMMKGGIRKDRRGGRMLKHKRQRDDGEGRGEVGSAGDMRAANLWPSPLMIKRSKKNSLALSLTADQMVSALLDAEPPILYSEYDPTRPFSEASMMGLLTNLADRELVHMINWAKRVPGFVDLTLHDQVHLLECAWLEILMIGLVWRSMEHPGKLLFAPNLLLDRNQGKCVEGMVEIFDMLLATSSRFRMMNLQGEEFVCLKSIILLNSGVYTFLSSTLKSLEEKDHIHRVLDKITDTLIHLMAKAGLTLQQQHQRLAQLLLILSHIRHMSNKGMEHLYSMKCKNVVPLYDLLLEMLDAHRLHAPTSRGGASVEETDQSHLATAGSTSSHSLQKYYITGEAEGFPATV
Sequence of Androgen receptor (Homo sapiens) (P10275 whole entry, looked up): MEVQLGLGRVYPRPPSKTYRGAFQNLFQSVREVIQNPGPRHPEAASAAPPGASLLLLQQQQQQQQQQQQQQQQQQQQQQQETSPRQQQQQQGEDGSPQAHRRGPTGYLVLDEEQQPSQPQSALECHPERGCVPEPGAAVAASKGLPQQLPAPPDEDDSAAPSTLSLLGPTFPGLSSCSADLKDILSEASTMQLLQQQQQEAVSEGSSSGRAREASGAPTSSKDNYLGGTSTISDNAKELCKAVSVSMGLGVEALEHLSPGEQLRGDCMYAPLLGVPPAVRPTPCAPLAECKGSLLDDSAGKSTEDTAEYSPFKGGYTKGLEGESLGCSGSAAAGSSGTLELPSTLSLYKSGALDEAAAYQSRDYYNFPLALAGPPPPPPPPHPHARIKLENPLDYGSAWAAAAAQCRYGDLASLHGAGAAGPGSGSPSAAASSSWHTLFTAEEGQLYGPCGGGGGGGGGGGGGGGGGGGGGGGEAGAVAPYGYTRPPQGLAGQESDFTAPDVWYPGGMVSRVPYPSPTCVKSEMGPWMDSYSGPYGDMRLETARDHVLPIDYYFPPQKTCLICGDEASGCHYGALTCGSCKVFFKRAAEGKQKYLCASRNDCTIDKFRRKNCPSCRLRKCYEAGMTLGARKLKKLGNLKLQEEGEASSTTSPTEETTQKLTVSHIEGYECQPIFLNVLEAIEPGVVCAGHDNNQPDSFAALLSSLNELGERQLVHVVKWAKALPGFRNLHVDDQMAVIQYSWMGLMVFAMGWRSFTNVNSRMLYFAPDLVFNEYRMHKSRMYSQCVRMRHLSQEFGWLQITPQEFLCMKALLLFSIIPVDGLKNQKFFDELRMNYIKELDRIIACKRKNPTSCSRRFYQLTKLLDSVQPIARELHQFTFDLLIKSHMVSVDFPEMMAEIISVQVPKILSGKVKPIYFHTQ
Sequence of Aromatase (Homo sapiens) (P11511 whole entry, looked up): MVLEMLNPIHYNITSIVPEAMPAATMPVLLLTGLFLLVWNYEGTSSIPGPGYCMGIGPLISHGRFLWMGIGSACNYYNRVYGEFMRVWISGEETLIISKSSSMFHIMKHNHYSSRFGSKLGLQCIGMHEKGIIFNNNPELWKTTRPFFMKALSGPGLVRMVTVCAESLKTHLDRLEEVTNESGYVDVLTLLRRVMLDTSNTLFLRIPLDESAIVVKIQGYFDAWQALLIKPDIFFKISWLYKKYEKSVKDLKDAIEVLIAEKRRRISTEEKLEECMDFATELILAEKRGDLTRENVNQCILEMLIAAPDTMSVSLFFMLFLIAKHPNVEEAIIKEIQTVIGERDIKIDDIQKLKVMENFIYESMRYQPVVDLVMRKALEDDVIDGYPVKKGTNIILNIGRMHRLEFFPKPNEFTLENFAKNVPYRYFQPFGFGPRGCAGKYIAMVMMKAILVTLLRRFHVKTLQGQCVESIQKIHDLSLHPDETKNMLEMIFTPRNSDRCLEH

N[C@@H](C(=O)N[C@@H]1C(=O)N2C(C(=O)O)=C(Cl)CC[C@H]12)c1ccccc1
not listed: [13] | [14] | [15] | [16] | [17] | [18]
inactive: all other assays above

CCCCCCCCCCCCCCCC(=O)OC[C@@H](O)[C@H]1OC[C@H](O)[C@H]1O
not listed: [7] | [9] | [15] | [16] | [17] | [18]
inactive: all other assays above

COC(=O)CCC[N+](C)(C)C
inactive: [1] | [2] | [3] | [4] | [5] | [6] | [9] | [14] | [12]

C[C@@H](O)[C@H]1C(=O)N2C(C(=O)[O-])=C(SC3Cn4cnc[n+]4C3)[C@H](C)[C@H]12 (stereo partly drawn)
not listed: [8] | [10] | [11] | [13] | [16] | [17] | [18]
inactive: all other assays above

Nc1nc(=O)n([C@@H]2CS[C@H](CO)O2)cc1F
inactive: [1] | [2] | [3] | [4] | [5] | [6] | [15] | [7] | [9] | [14]

C[C@@H]1C[C@H]2[C@@H]3CCC4=CC(=O)C=C[C@]4(C)[C@@]3(F)[C@@H](O)C[C@]2(C)[C@@]1(O)C(=O)COC(=O)c1cccc(S(=O)(=O)O)c1
active: [16] 0.0841 µM | [11] 15 µM
not listed: [8] | [13] | [18]
inactive: all other assays above

Cc1nc(NS(=O)(=O)c2ccc(N)cc2)nc(C)c1Br
not listed: [8] | [16] | [17] | [18]
inactive: all other assays above

C[C@H]1C[C@@H]2[C@H]([C@@H](O)C[C@@]3(C)[C@H]2CC[C@]3(O)C(=O)COC(=O)CCC(=O)O)[C@@]2(C)C=CC(=O)C=C12
active: [9] 10.7 µM
not listed: [8] | [10] | [11] | [13] | [16] | [17] | [18]
inactive: all other assays above

COc1ccc(C[C@H](C)NC[C@@H](O)c2ccc(O)c(NC=O)c2)cc1
inactive: [1] | [4] | [5] | [7] | [8] | [9] | [10] | [11] | [13]
active: [2] 26.6 µM | [3] 26.6 µM

Cc1c(O)cc2c(c1C)O[C@](C)(CCC[C@H](C)CCC[C@H](C)CCCC(C)C)CC2
not listed: [8] | [16] | [17] | [18]
inactive: all other assays above

N#CC(c1ccc(Cl)cc1)c1c(Cl)cc(-n2ncc(=O)[nH]c2=O)cc1Cl (stereo not drawn)
active: [2] 29.8 µM | [3] 29.8 µM | [15] 3.76 µM
not listed: [6] | [7] | [8] | [9] | [13] | [18]
inactive: all other assays above

CCCC(CCC)C(N)=O
not listed: [14] | [16] | [17] | [18]
inactive: all other assays above

C[C@]12CCC(=O)C=C1CC[C@@H]1[C@@H]2[C@@H](O)C[C@@]2(C)[C@H]1CC[C@]2(O)C(=O)COP(=O)(O)O
active: [11] 29.8 µM
not listed: [8] | [10] | [13] | [16] | [17] | [18]
inactive: all other assays above

CCOC(=O)c1c[nH]c2cc(OCC(C)C)c(OCC(C)C)cc2c1=O
not listed: [6]
inactive: all other assays above

CCCCC(=O)N(Cc1ccc(-c2ccccc2-c2nn[nH]n2)cc1)[C@@H](C(=O)O)C(C)C
not listed: [6] | [7] | [15] | [16] | [17] | [18]
inactive: all other assays above

CSc1nc2cc(Oc3cccc(Cl)c3Cl)c(Cl)cc2[nH]1
inactive: [4] | [5]
active: [1] 10.7 µM | [2] 18.8 µM | [3] 21.1 µM | [15] 8.41 µM | [9] 23.9 µM | [12] 23.7 µM

NCCCNCCCCNC(=O)C(O)NC(=O)CCCCCCN=C(N)N (stereo not drawn)
active: [2] 1.06 µM | [3] 0.841 µM
not listed: [14] | [16] | [17] | [18]
inactive: all other assays above
